Assay [1] is described as follows: ATG_CRE_CIS: Attagene CIS-FACTORIAL HepG2 Assay for human cAMP Responsive Element (CRE) binding protein 3 (AID 2282926). The conditions noted are these: HepG2 CRE cis-reporter, Attagene multiplexed mRNA; actives raise or lower the signal. The procedure, abridged:
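Induced reporter mRNA from a CRE cis element, measured in HepG2 among many multiplexed units at 24 h. Detection used RT-PCR plus capillary electrophoresis of fluorescent fragments; DMSO served as negative control.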

In assay [2] the target is CCAAT/enhancer-binding protein beta (Homo sapiens) (UniProt P17676). In words: ATG_C_EBP_CIS: Attagene CIS-FACTORIAL HepG2 Assay for human CCAAT/Enhancer Binding Protein (C/EBP) beta (AID 2282927). To be noted: HepG2 Attagene cis-factorial transcription factor reporter; actives raise or lower the signal. The procedure, abridged: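 Following a 24 h incubation with test chemical, transfected HepG2 cells yielded RNA whose reporter transcripts were quantified by RT-PCR and fluorescent capillary electrophoresis, with DMSO serving as baseline for bidirectional fitting.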

Assay [3] is described as follows: ATG_DR4_LXR_CIS: Attagene CIS-FACTORIAL HepG2 Assay for human Liver X Receptor (LXR), DR4 submotif (AID 2282929). To be noted: HepG2 Attagene DR4 cis-reporter, mRNA transcription; actives raise or lower the signal. The procedure, abridged:
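Transiently transfected HepG2 liver cells; cis-regulated reporters; 24 h dosing. RT-PCR plus CE read-out of reporter mRNA. DMSO baseline, bidirectional curve fitting.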

Assay [4] has as its target Aryl hydrocarbon receptor (Homo sapiens) (UniProt P35869). Nature of the assay: ATG_Ahr_CIS: Attagene CIS-FACTORIAL HepG2 Assay for human Aryl Hydrocarbon Receptor (Ahr) (AID 2282930). The conditions noted are these: HepG2 AhR cis-factorial reporter transcription; actives raise or lower the signal. In short, it runs like this: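 Values derive from bidirectional fitting against DMSO negative control. Underlying signal: cis-element reporter mRNA in transiently transfected HepG2, harvested 24 h post-dose and measured by RT-PCR plus capillary electrophoresis.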

A short description of assay [5]: ATG_AP_1_CIS: Attagene CIS-FACTORIAL HepG2 Assay for human Activator Protein 1 (AP-1) (AID 2282931). The conditions noted are these: HepG2 Attagene cis-factorial AP-1 reporter mRNA; actives raise or lower the signal. In short, it runs like this:
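We transfected HepG2 cells transiently with a set of cis-regulated reporter transcription units, dosed them for 24 h, and quantified reporter mRNA via RT-PCR and capillary electrophoresis, scoring gain or loss of signal relative to DMSO.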

A short description of assay [6]: ATG_BRE_CIS: Attagene CIS-FACTORIAL HepG2 Assay for human Bone Morphogenetic Protein (BMP) Response Element (BRE) (AID 2282933). The conditions noted are these: HepG2 BMP response element reporter, Attagene transcription factor profiling; actives raise or lower the signal. The procedure, abridged: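 HepG2 cells transiently transfected with multiplexed cis-element reporter units were dosed with chemical for 24 h. Reporter mRNA was measured by RT-PCR with fluorescent labelling, HpaI digestion and capillary electrophoresis; bidirectional fitting relative to DMSO.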

Assay [7] concerns the target Retinoic acid receptor alpha (Homo sapiens) (UniProt P10276). In words: ATG_DR5_RAR_CIS: Attagene CIS-FACTORIAL HepG2 Assay for human Retinoic Acid Receptor Alpha (RARE), DR5 submotif (AID 2282934).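 For AC50: reporter responds to endogenous RAR alpha beta and gamma in HepG2 not RARA alone.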 To be noted: HepG2 Attagene cis-factorial RARE DR5 reporter, mRNA; actives raise or lower the signal. In short, it runs like this: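 Endpoint fitted in both directions relative to DMSO as negative control. It reflects DR5 cis-element reporter mRNA induction in transiently transfected HepG2 cells, measured 24 h after dosing through RT-PCR and fluorescent capillary electrophoresis.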

A short description of assay [8]: ATG_AP_2_CIS: Attagene CIS-FACTORIAL HepG2 Assay for human Activator Protein 2 (AP-2) (AID 2282932). To be noted: HepG2 AP-2 cis-reporter, Attagene transcription factor profiling; actives raise or lower the signal. In short, it runs like this: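 Cells (HepG2) transfected with promoter-driven reporter constructs, treated 24 h. Total RNA reverse-transcribed, reporter cDNA PCR-amplified, FAM-labelled by primer extension, digested, resolved by capillary electrophoresis. Activity fitted both directions versus DMSO.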

A short description of assay [9]: ATG_CMV_CIS: Attagene CIS-FACTORIAL HepG2 Assay for human CMV (Internal Marker) (AID 2282928).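 Note: endpoint acts as a background internal control marker rather than a target.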 To be noted: HepG2 CMV promoter reporter, transcription factor profiling; actives raise or lower the signal. The procedure, abridged: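 Readout: fluorescent reporter cDNA fragments separated by capillary electrophoresis after RT-PCR and HpaI cut. Cells: HepG2 carrying transfected cis-promoter reporter constructs, dosed 24 h. Endpoint serves as background internal-marker control, fit bidirectionally versus DMSO.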

Some structures have more than one record in an assay (separate samples or runs), and their calls can disagree. Calls of active or inactive are those of the source. Rule for the calls: active = hit-call score of the fitted dose curve at least 0.9, where 1 is the maximum; inactive = score below 0.9.

Chain of Aryl hydrocarbon receptor (Homo sapiens) (P35869 whole entry, looked up): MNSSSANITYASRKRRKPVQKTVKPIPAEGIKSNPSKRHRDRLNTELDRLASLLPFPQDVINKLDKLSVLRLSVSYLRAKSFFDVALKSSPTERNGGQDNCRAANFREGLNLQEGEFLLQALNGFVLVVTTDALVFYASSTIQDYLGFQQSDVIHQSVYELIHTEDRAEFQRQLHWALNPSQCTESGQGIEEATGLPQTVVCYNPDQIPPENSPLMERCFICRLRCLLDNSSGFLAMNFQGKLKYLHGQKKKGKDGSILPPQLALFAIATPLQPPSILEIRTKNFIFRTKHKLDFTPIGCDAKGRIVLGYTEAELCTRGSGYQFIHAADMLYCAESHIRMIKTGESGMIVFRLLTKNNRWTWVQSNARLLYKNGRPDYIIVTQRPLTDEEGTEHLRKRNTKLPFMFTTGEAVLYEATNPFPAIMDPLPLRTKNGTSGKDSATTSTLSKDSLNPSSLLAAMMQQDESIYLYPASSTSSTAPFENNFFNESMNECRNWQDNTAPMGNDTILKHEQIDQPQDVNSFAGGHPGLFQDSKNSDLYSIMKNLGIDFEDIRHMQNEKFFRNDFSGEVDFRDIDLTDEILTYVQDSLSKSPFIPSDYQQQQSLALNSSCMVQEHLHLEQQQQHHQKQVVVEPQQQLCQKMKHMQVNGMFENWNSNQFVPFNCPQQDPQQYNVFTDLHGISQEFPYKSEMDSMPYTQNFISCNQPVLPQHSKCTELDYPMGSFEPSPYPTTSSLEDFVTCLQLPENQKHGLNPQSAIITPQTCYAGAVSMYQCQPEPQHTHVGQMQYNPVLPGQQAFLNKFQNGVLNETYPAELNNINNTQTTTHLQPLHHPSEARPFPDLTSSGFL
Chain of CCAAT/enhancer-binding protein beta (Homo sapiens) (P17676 whole entry, looked up): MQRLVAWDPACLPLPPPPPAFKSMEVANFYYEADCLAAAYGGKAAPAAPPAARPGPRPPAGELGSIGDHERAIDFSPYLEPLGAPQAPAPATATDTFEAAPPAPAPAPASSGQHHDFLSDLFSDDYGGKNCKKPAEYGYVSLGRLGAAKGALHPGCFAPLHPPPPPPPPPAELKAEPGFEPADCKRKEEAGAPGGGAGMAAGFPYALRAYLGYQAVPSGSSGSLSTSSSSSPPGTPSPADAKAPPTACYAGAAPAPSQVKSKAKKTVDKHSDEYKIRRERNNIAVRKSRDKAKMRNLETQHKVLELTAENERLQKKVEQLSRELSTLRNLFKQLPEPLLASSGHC
Chain of Retinoic acid receptor alpha (Homo sapiens) (P10276 whole entry, looked up): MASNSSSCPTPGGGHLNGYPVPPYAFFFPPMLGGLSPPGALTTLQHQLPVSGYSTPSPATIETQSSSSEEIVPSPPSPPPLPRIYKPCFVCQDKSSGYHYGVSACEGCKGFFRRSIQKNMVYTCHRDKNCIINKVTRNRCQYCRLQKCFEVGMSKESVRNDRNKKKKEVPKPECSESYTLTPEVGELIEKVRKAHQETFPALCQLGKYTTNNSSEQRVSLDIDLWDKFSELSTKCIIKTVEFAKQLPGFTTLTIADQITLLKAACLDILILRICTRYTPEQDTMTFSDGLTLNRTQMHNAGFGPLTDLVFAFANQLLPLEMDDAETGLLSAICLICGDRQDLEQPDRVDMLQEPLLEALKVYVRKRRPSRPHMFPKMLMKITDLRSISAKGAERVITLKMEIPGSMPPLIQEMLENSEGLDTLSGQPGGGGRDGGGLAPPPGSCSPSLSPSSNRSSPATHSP

For the compound `CCOP(=S)(OCC)SCSc1ccc(Cl)cc1`, the call in [1], in assay [2], in assay [3], in assay [4], in assay [5] and in assay [6] was inactive. The result in assay [7] was inactive.

Turning to `CCCCC(CC)COP(=O)(Oc1ccccc1)Oc1ccccc1` (centres undefined), the compound was classed as inactive in assay [1], in assay [2], in assay [8] and in assay [7]. For the same compound, the half-maximal activity concentration (AC50) is 26.1 µM (active) in assay [3], 17.8 µM (active) in [4], 29.5 µM (active) in [5] and 21.4 µM (active) in assay [6].

Consider `O=P(OCC(Br)CBr)(OCC(Br)CBr)OCC(Br)CBr` (centres undefined), for which the compound was called inactive in assay [1], in [2] and in assay [7]. The concentration at half-maximal activity (AC50) was 8.35 µM (active) in [3]; 19.5 µM (active) in assay [4]; 53.9 µM (active) in [5]; 40.1 µM (active) in assay [8]; 20.6 µM (active) in assay [6].

As to `Oc1ccccc1Br`, the result in assay [1], in assay [2], in assay [3], in assay [4], in [5] and in assay [8] was inactive. In addition, the compound was classed as inactive in assay [6] and in assay [7].

As to `Cc1ccc(O)cc1C`, the outcome in [2], in assay [3], in [4], in [8], in assay [6] and in [7] was inactive.

For `Cc1c([N+](=O)[O-])cc2c(c1[N+](=O)[O-])C(C)(C)CC2(C)C`, the compound was called inactive in [1], in [2], in assay [3], in assay [4] and in [5]. Further, the AC50 in assay [6] was 100 µM (active); in [7], 2.78 µM (active).

Consider `Cc1ccc(C(=O)Cl)cc1`, for which the outcome in assay [1], in [2], in assay [3], in assay [4], in [5] and in [6] was inactive. In [7], the call was inactive.

For `COP(=O)(O)OC`, the compound was classed as inactive in [1], in assay [2], in assay [3], in assay [4], in assay [5] and in assay [8]. The compound was called inactive in [6] and in [7].

For `C=C(C)C(=O)OCC1CO1` (centres undefined), the call in assay [1], in [2], in assay [9], in [3], in assay [4] and in [5] was inactive. The compound was called inactive in assay [6] and in assay [7].

Regarding `CCOC(=O)c1ccccc1N`, the outcome in assay [1], in assay [2], in assay [3], in assay [4], in assay [5] and in assay [8] was inactive. The call in [6] and in assay [7] was inactive.

As to `C=CC(=O)OCC(F)(F)C(F)F`, the outcome in assay [1], in assay [2], in assay [4], in assay [5], in assay [6] and in assay [7] was inactive. The AC50 was 150 µM (active) in assay [9] and 67 µM (active) in assay [3].

With `O=NN1CCCC1`, the call in assay [1], in [2], in assay [3], in assay [4], in assay [5] and in assay [8] was inactive. Further, the outcome in assay [6] and in assay [7] was inactive.

With `CC(C)(C)c1ccc(O)cc1`, the outcome in assay [2], in assay [3] and in assay [4] was inactive. Besides, the values for the half-maximal activity concentration (AC50) in assay [9] and in [6] were 100 µM (active) and 58.1 µM (active), respectively.

In the case of `COC(N)=O`, the compound was classed as inactive in assay [1], in assay [2], in assay [3], in assay [4], in [5] and in assay [6]. For the same compound, the result in [7] was inactive.

`Cn1[nH]nnc1=S`: the compound was classed as inactive in assay [1], in assay [2], in assay [3], in assay [4], in assay [5] and in assay [8]. Also, the call in assay [6] and in assay [7] was inactive.

Consider `FC(F)(F)C(F)(C(F)(F)F)C(F)(F)C(F)(F)CC1CO1` (centres undefined), for which the call in [1], in assay [2], in assay [3], in assay [4], in [5] and in [8] was inactive. Besides, the compound was classed as inactive in assay [6] and in assay [7].

In the case of `CCCCc1ccc(O)cc1`, the compound was called inactive in [1], in assay [2], in [3], in assay [4], in [6] and in assay [7]. The AC50 is 71.4 µM (active) in assay [9] and 148 µM (active) in assay [5].

Turning to `CCN(CC)C1CCCCC1`, the compound was called inactive in assay [1], in assay [2], in assay [9], in assay [3], in assay [4] and in [5]. Also, the call in [6] and in assay [7] was inactive.

As for `CC1(C)CN=C(NN=C(/C=C/c2ccc(C(F)(F)F)cc2)/C=C/c2ccc(C(F)(F)F)cc2)NC1`, the concentration at half-maximal activity (AC50) in [1] was 8.42 µM (active); in assay [2], 3.09 µM (active); in [3] it was 8.29 µM (active); in [6], 16.7 µM (active). For the same compound, the compound was classed as inactive in assay [9], in assay [4], in assay [5] and in [7].

Take `O=[N+]([O-])c1cc(Cl)ccc1Cl`: the outcome in assay [1], in assay [2], in assay [3], in assay [4], in [5] and in [8] was inactive. Also, the compound was classed as inactive in assay [6] and in assay [7].

Turning to `COP(=O)(CCC(=O)NCO)OC`, the compound was classed as inactive in [1], in [2], in assay [3], in assay [4], in assay [5] and in assay [8]. Besides, the result in assay [6] and in assay [7] was inactive.

Regarding `OCC(F)(F)OC(F)(F)C(F)(F)OC(F)(F)C(F)(F)OC(F)(F)F`, the compound was classed as inactive in assay [1], in [2], in [3], in assay [4], in assay [5] and in [6]. Further, the result in assay [7] was inactive. Also, the AC50 in [3] was 80.8 µM (active).

As for `CCOP(=S)(OCC)SCn1nnc2ccccc2c1=O`, the compound was called inactive in assay [1], in [2], in [4], in assay [5] and in [7]. For the same compound, the concentration at half-maximal activity (AC50) was 64.7 µM (active) in [3] and 173 µM (active) in assay [6].

In the case of `CC(=O)CCc1ccc2c(c1)OCO2`, the outcome in assay [1], in assay [2], in assay [3], in [4], in assay [5] and in assay [6] was inactive. For the same compound, the call in [7] was inactive.

In the case of `O=C(O)C=CC(F)(C(F)(F)F)C(F)(F)F`, the result in assay [1], in [2], in assay [3], in [4], in [5] and in [8] was inactive. Moreover, the result in [6] and in [7] was inactive.

As for `O=c1ssc(Cl)c1Cl`, the half-maximal activity concentration (AC50) in assay [1] is 50.9 µM (active); in assay [2] it was 53.4 µM (active); in assay [3], 52.7 µM (active). The result in assay [4], in assay [5], in assay [8], in assay [6] and in assay [7] was inactive.

With `CCCCOCCOP(=O)(OCCOCCCC)OCCOCCCC`, the call in [1], in [2], in [3], in assay [5], in assay [8] and in [6] was inactive. Besides, the result in assay [7] was inactive.

Take `Nc1ccc(Sc2ccc(N)cc2)cc1`: the compound was classed as inactive in assay [1], in assay [2], in assay [3], in assay [5], in [6] and in [7]. Also, the concentration at half-maximal activity (AC50) in assay [4] was 19.4 µM (active).

Turning to `CO/N=C(/C(=O)OC)c1ccccc1COc1ccccc1C`, the result in assay [1], in assay [2], in [3] and in [8] was inactive. For the same compound, the concentration at half-maximal activity (AC50) in assay [4] was 22.9 µM (active); in assay [5], 8.54 µM (active); in [6] it was 27.7 µM (active); in assay [7], 5.62 µM (active).

With `N#Cc1cc([N+](=O)[O-])ccc1N`, the result in assay [1], in [2], in assay [3], in assay [5], in assay [8] and in [6] was inactive. The outcome in assay [7] was inactive. The AC50 in assay [4] is 2.51 µM (active).

Regarding `Oc1ccc(I)cc1`, the outcome in [1], in assay [2], in [3], in assay [4], in assay [5] and in [6] was inactive. The compound was classed as inactive in [7].

One may read the AC50 as the midpoint of the concentration-response curve, whichever way the signal moves.

The values are drawn from PubChem BioAssay (EPA / NIEHS).
